Only some compounds are listed: those with a hit (about 2.4% of all), similar ones and a draw of the others.
D2 PAM-1 = D2 dopamine receptor (human) potentiation; 340,000 compounds, 0.34% hits; HEK293 T-REx D2, calcium flux, EC20 dopamine potentiation; P14416; potentiation, % at 10 µM;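 active = potentiation over 3 SD above the plate norm, cut at about 30% in these data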
Target sequence (P14416 whole entry, looked up): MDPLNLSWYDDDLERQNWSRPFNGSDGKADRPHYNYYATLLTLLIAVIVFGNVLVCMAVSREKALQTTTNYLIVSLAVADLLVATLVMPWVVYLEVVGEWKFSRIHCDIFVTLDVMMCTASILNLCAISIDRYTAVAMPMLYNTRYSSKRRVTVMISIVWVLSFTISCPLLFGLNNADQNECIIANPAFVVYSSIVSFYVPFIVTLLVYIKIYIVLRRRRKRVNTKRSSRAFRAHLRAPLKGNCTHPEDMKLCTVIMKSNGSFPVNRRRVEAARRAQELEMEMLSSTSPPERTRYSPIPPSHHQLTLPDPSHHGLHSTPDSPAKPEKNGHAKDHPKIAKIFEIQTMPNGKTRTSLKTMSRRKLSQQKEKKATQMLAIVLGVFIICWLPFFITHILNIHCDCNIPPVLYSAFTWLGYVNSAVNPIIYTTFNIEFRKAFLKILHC
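Potentiation of an EC20 dopamine calcium response is measured in a force-coupled, tetracycline-inducible Hek293 Trex D2 line. Compound-only kinetic reads over 180 s flag agonists before dopamine addition.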
D2 antag = antagonizes the human D2 dopamine receptor. P14416. HEK293 TREx D2 cells, calcium flux, dopamine EC80. inhibition, % at 10 µM. 340,000 compounds, 2% hits. AID 485344; in the data active = inhibition above about 30%; inactive = below that, where a call was filed
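Tetracycline-induced HEK293 TREx cells expressing D2 receptor forced-coupled to calcium signalling, loaded with no-wash calcium dye. Compounds added and calcium flux read 180 s, then dopamine added at EC80 and read a further 180 s.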
D2 ag-1 = agonists of human D2 dopamine receptor (beta-arrestin). DiscoveRx PathHunter D2 beta-arrestin, luminescence, 90 min; 100% = 57 uM dopamine signal. activation, % (no concentration beside the values). 360,000 compounds, 0.084% hits. AID 624465; in the data active = activation above about 40%
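DiscoveRx PathHunter D2 beta-arrestin cells (2,100/well) attached overnight, then compound-stimulated 90 min at 37 C in HBSS/10 mM HEPES/0.1% Tween-20 buffer; beta-galactosidase complementation read by luminescence after 1 h at ambient temperature. Dopamine 57 uM final (EC100) as control.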
D2 PAM-2 = human D2 receptor positive allosteric modulation. DiscoveRx D2 beta-arrestin cells, luminescence, 90 min; 100% = 57 uM dopamine signal. potentiation, % (test concentration not listed). P14416. AID 624464. 360,000 compounds, 0.23% hits; in the data active = potentiation above about 50%
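D2 cells co-treated with compound plus 50 nM dopamine (EC20) for 90 min at 37 deg C to detect potentiation. Beta-arrestin recruitment was read as enzyme-fragment luminescence after 1 h at ambient temperature. Full response was set by 57 uM dopamine.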
D2 ag-2 = D2 dopamine receptor (human) agonism; activation, % at 2 µM; P14416; 340,000 compounds, 0.53% hits; HEK293 T-REx D2 cells, calcium flux agonist mode;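 active = activation over 3 SD above normal in the single-dose calcium agonist read, cut at about 30% in these data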
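Calcium-flux readout, 1 cycle/sec over 180 s following compound pin transfer, in inducible HEK293 Trex D2 cells (force-coupled); dopamine controls included. Positive calcium responses during this window marked compounds as potential agonists.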
A number is an active result.

`O=C(NC1CCCC1)c1sc(=S)n2c1[nH]c(=O)c1ccccc12` gave D2 PAM-1 inactive, D2 antag inactive, D2 ag-1 inactive, D2 PAM-2 inactive and D2 ag-2 inactive.
Screening CCOc1ccc(NC(=O)[C@@H](NC(=O)c2ccco2)C(C)C)cc1 returned D2 PAM-1 inactive, D2 antag 39, D2 ag-1 inactive, D2 PAM-2 inactive and D2 ag-2 inactive.
Screening Cc1ccc(CN=c2c([N+](=O)[O-])nn(-c3ccc(Cl)cc3)n2O)cc1 returned D2 PAM-1 inactive, D2 antag inactive, D2 ag-1 inactive, D2 PAM-2 inactive and D2 ag-2 inactive.
For O=C(NCc1ccc2c(c1)CCO2)Nc1cccc(C(F)(F)F)c1 the results were D2 PAM-1 inactive, D2 antag 40, D2 ag-1 inactive, D2 PAM-2 inactive and D2 ag-2 inactive.
CNS(=O)(=O)c1cn(CC(=O)Nc2ccc(OC)c(Cl)c2)cc1S(=O)(=O)NC was read as D2 PAM-1 inactive.
For Cc1ccc(C(=O)NNC(=O)c2cc(OCC(F)(F)F)ccc2OCC(F)(F)F)cc1 the results were D2 PAM-1 inactive, D2 antag 32.4, D2 ag-1 inactive and D2 PAM-2 inactive.
For CCN1CCOC(=O)C1CC(=O)Nc1ccc(C)c(Cl)c1 (stereo not drawn) the results were D2 PAM-1 inactive and D2 ag-2 inactive.
`Cc1ccc(S(=O)(=O)N/N=C\c2ccc([N+](=O)[O-])o2)cc1` gave D2 PAM-1 inactive, D2 antag inactive, D2 ag-1 inactive, D2 PAM-2 inactive and D2 ag-2 inactive.
`O=C1COc2cc(O)ccc21` gave D2 ag-1 inactive and D2 PAM-2 inactive.
Cc1cc(C)cc(N=c2c([N+](=O)[O-])nn(-c3cccc(Cl)c3)n2O)c1 was read as D2 PAM-1 inactive, D2 antag inactive, D2 ag-1 inactive, D2 PAM-2 97 and D2 ag-2 inactive.
For Cc1ccc(N2C(=O)C3C(C2=O)C(C(=O)c2ccc(Cl)cc2)N2CCCC32)cc1 (stereo not drawn) the results were D2 PAM-1 inactive, D2 antag 33.2, D2 ag-1 inactive, D2 PAM-2 inactive and D2 ag-2 inactive.
For CCOC(=O)N1CCC(=NNC(=O)Cn2ccc(C(F)(F)F)n2)CC1 the results were D2 PAM-1 33, D2 antag inactive, D2 ag-1 inactive, D2 PAM-2 inactive and D2 ag-2 inactive.
For Cc1ccc(OCCN2CCN(c3nc(NCc4ccco4)c4ccccc4n3)CC2)cc1 the results were D2 PAM-1 inactive, D2 antag 38, D2 ag-1 inactive, D2 PAM-2 inactive and D2 ag-2 inactive.
For COc1ccc(CC(=O)OCC(=O)NCc2ccco2)cc1 the results were D2 PAM-1 inactive, D2 antag 36, D2 ag-1 inactive, D2 PAM-2 inactive and D2 ag-2 inactive.
For CCN(CC)CCOC(=O)c1ccc(NC(=O)CCCN2C(=O)/C(=C/c3cccs3)SC2=S)cc1 the results were D2 PAM-1 inactive, D2 antag 49, D2 ag-1 inactive, D2 PAM-2 inactive and D2 ag-2 inactive.
For Cc1ccc(Cl)cc1N1CCN(C2(c3ccccc3)C(=O)c3ccccc3C2=O)CC1 the results were D2 PAM-1 inactive.
Screening CC1CCCCN1C(=O)c1ccccc1NC(=O)c1ccco1 (stereo not drawn) returned D2 PAM-1 31, D2 antag inactive, D2 ag-1 inactive, D2 PAM-2 inactive and D2 ag-2 inactive.
For CCC(=O)N(Cc1ccco1)Cc1cc2cccc(C)c2n2nnnc12 the results were D2 PAM-1 inactive, D2 antag 34.0, D2 ag-1 inactive, D2 PAM-2 inactive and D2 ag-2 inactive.
`O=C(NCC(c1cccnc1)N1CCN(c2ccccc2)CC1)OCc1ccccc1` (stereo not drawn) gave D2 PAM-1 31, D2 antag inactive, D2 ag-1 inactive, D2 PAM-2 inactive and D2 ag-2 inactive.
For Cc1ccc(CO)cc1Nc1ncnc2onc(-c3ccc(F)cc3)c12 the results were D2 PAM-1 inactive.
`N/C(=N\OC(=O)c1cccs1)c1ccc(Cl)cc1` gave D2 PAM-1 inactive, D2 antag inactive, D2 ag-1 50, D2 PAM-2 inconclusive and D2 ag-2 inactive.
Cc1ccc(-n2c(CNc3ccc(F)cc3)nnc2SCC(=O)NCc2ccco2)cc1 was read as D2 PAM-1 inactive, D2 antag 34, D2 ag-1 inactive, D2 PAM-2 inactive and D2 ag-2 inactive.
For O=C(CCN=C1NS(=O)(=O)c2ccccc21)OCc1nnc(-c2ccc([N+](=O)[O-])cc2)o1 the results were D2 ag-1 inactive and D2 PAM-2 69.
CC(C)(C)C(=O)N1CCc2cc(-c3csc(N)n3)ccc21 was read as D2 PAM-1 33.4, D2 antag inactive, D2 ag-1 inactive, D2 PAM-2 inactive and D2 ag-2 inactive.
For CC(=O)CSc1nnc(-c2ccc(S(=O)(=O)N3CCCC3)cc2)n1C the results were D2 PAM-1 inactive, D2 antag inactive, D2 ag-1 inactive, D2 PAM-2 inactive and D2 ag-2 inactive.
`COc1ccc(NC(=O)c2cc3c(=O)n4ccccc4nc3n2C)cc1OC` gave D2 PAM-1 35, D2 antag inactive, D2 ag-1 inactive, D2 PAM-2 inactive and D2 ag-2 inactive.
O=C(CCCCCn1c(=O)[nH]c2ccsc2c1=O)N1CCCCC1 was read as D2 PAM-1 inactive, D2 antag inactive, D2 ag-1 inactive, D2 PAM-2 inactive and D2 ag-2 inactive.
CC(=NCCc1c(C)[nH]c2ccc(C)cc12)C1=C(O)CC(c2ccccc2)CC1=O (stereo not drawn) was read as D2 PAM-1 inactive, D2 antag inactive, D2 ag-1 inactive, D2 PAM-2 inactive and D2 ag-2 inactive.
For CCc1ccc(S(=O)(=O)Nc2cc3c(cc2C)n(C)c(=O)c(=O)n3C)cc1 the results were D2 PAM-1 inactive and D2 ag-2 inactive.
Screening COc1cc(OC)cc(C(=O)NC2CC(C)(C)NC(C)(C)C2)c1 returned D2 PAM-1 inactive, D2 antag 82.5, D2 ag-1 inactive, D2 PAM-2 inactive and D2 ag-2 inactive.
Cc1cc(C)c(OCC(=O)N(Cc2ccc(N(C)C)cc2)Cc2ccco2)c(C)c1 was read as D2 PAM-1 inactive and D2 ag-2 inactive.
For Cc1cc(C)nc(N2CCC(C(=O)NCc3ccco3)CC2)n1 the results were D2 ag-1 inactive and D2 PAM-2 inactive.
